# Assay outcomes (PubChem)
# GALK inhibitor: galactokinase (human) inhibition; P51570; Purified GALK, Kinase-Glo residual ATP luminescence; Potency, µM (highest dose often 57.5 µM), without a hit: at the highest dose activity change, negative = inhibition, most hits filed as inhibitors; 0.007% of 270,000 active; AID 1868; note: potency is the fitted concentration of half-maximal effect
#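 ATP-depletion format; final 35 uM ATP, 100 uM D-galactose, 5 nM enzyme; pH 8.0 HEPES/Mg2+ buffer; 60 min RT; luminescence read 10 min after detection reagent.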
# FBPA coupling cs: coupling enzyme interference in Giardia aldolase counter-screen | activity change, negative = inhibition, % at 58.2 µM, hits read low | AID 2472 | 0.67% of 290,000 active | coupling enzyme system counterscreen, AmpLite Red fluorescence; in the data active = activity change below about -30%
#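 Counterscreen lacking aldolase: glyceraldehyde-3-phosphate coupling-enzyme reagent preincubated 10 min at RT with compound (at 57.5 uM final), then substrate/coupling system with AmpLite Red added; fluorescence read at 525/598 nm after 20 min RT.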
# PLK1 PBD inh: PLK1 (human) polo-box domain binding inhibition | Potency, µM, inactives show max response, negative = inhibition, usual class: inhibitors | 2.8% of 360,000 active | Plk1 PBD binding of FITC phosphopeptide, fluorescence polarization | AID 720504 | P53350; note: potency is the fitted concentration of half-maximal effect; series mostly up to about 57 µM; nearly all actives have a fitted effect of over 65% in size
# VDR inh: blocks the human vitamin D receptor; VDR-SRC2-3 peptide fluorescence polarization, 2 h; 0.93% of 400,000 active; P11473; Potency, µM, without a hit: max response, negative = inhibition, usual class: inhibitors; AID 504847; note: potency is the fitted concentration of half-maximal effect
# Target sequence (P11473 whole entry, looked up): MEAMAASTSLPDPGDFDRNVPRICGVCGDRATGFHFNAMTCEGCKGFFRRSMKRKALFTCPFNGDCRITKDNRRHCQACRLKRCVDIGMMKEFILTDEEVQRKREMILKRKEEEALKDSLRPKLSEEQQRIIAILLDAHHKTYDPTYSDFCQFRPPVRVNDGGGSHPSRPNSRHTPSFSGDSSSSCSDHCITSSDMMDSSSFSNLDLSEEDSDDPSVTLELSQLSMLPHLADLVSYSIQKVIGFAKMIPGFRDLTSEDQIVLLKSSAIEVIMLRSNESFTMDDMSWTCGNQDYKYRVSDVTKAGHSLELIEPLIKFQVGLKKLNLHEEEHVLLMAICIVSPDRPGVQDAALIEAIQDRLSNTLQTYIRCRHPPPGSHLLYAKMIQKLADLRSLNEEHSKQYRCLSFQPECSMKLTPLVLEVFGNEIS
#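 Fluorescence polarization assay of small-molecule disruption of VDR binding to coregulator peptide SRC2-3. Compounds and controls pin-transferred, then read after 2 h incubation at ambient room temperature.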
# USP2a block: blocks human ubiquitin-specific protease USP2a; 0.01% of 330,000 active; AID 463254; USP2 core, Ub-CHOP2 coupled fluorogenic reporter, 485/531; O75604; Potency, µM (doses to about 38.3 µM), for inactives: top-dose activity change, negative = inhibition, usual class: inhibitors;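 note: potency is the fitted concentration of half-maximal effect; plate controls were DMSO wells for no effect and full inhibition by NEM control for full effect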
#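 Deubiquitinase activity read as fluorescence (485/531 nm) after Ub-CHOP2 cleavage activates the enterokinase reporter on its substrate; USP2 core 10nM, Ub-CHOP2 and substrate 25nM each, 30min compound preincubation then 60min RT; data normalized to NEM, curves fitted.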
# USP1-UAF1 inh: USP1/UAF1 (human) deubiquitinase inhibition | recombinant USP1/UAF1, Ub-Rhodamine cleavage fluorescence | Potency, µM (doses to about 57.1 µM), for inactives: at the top dose activity change, negative = inhibition, actives largely listed as inhibitors | 0.23% of 390,000 active; note: potency is the fitted concentration of half-maximal effect; nearly all actives have a fitted effect of over 60% in size
#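 In this screen, compounds sit with the deubiquitinase complex (1nM) for 15 min at room temperature before Ub-Rho is added at 150nM final. Fluorescence rise is then followed for 6 reads every 60 seconds.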
# The depositor's hits bear a star; ? = inconclusive; nt = not tested or not shown. Only some compounds are listed: those with a hit (about 3.2% of all), similar ones and a draw of the others. Unless noted, calls come from the whole dose curve; as a rule, active = well fitted curve in the direction sought with a large enough effect; inconclusive = small, poorly fitted or top-dose-only effect, or another doubt; inactive = no such curve, though single readings can be large; an effect the other way counts as inactive or inconclusive. Unless noted, % is set by controls: 0 for no effect and ±100 for the full control effect.
SMILES,GALK inhibitor,FBPA coupling cs,PLK1 PBD inh,VDR inh,USP2a block,USP1-UAF1 inh
CN1CCN(C2=C(NS(=O)(=O)c3ccccc3)C(=O)c3ccccc3C2=O)CC1,3%,-46*,-28%,2%,0%,?
COc1ccc(OCc2nn3c(Cn4cnc5ccccc54)nnc3s2)cc1,7%,1,15µM*,-25%,1%,0%
CCCCOC(=O)C(C)Sc1n[nH]c(=O)[nH]c1=O (stereo unspecified),0%,-2,27µM*,-18%,-2%,-22%
Cc1noc(C(=O)Nc2ccccc2C(F)(F)F)c1Cl,-1%,6,30µM*,-16%,1%,-15%
CCNC(=O)c1sc(=S)n(CC)c1N,-1%,0,27µM*,-9%,-13%,-22%
O=C(CN1C2=NCCN2c2ccccc21)c1ccc(Br)cc1,1%,2,-6%,5%,2%,-18%
CCOC(=O)CNc1ccc2c(c1)OCO2,-4%,-38*,-10%,-6%,9%,2%
COc1ccc(NC(=O)CS(=O)(=O)c2cccc(Cl)c2)cc1,-2%,0,21µM*,?,4%,-15%
CCOC(=O)c1c(-c2ccc(C)cc2)csc1NC(=O)c1cc(-c2ccc(C)c(F)c2)on1,nt,nt,nt,6%,nt,-9%
Nc1ccc(Nc2ccccc2N)cc1,0%,-31*,?,-2%,1%,?
COc1ccc(C2CC23N=C(c2ccccc2)OC3=O)cc1 (stereo unspecified),0%,0,17µM*,?,2%,4%
COC(=O)N1C(=O)[C@@](CC(C)C)(c2ccccc2)N1C(=O)OC,nt,0,nt,nt,1%,nt
Cc1c(Br)c([N+](=O)[O-])nn1CCCC(=O)Nc1sc2c(c1C(N)=O)CCC(C)C2 (stereo unspecified),0%,1,-25%,-17%,2%,-13%
CCOC(=O)c1c(-c2ccccc2)csc1NC(=O)c1cc(-c2ccccc2OC)on1,nt,nt,24µM*,?,nt,-13%
CN(C)Cc1ccccc1-c1cc(NCc2cccs2)ncn1,nt,2,nt,-1%,nt,nt
CC1(C)CC(NS(=O)(=O)c2ccc(S(=O)(=O)N3CCOCC3)cc2)CCO1 (stereo unspecified),-1%,-4,-1%,3%,0%,-10%
CCOC(=O)NNc1ccccc1,0%,-3,-12%,-24%,1%,-11%
O=C(CSc1ncc(C(F)(F)F)cc1Cl)N1CCNC1=O,nt,nt,27µM*,-12%,2%,-18%
COc1cc(-c2ccc(NC(C)=O)c(OC)c2)ccc1NC(C)=O,-4%,-1,3%,-1%,-1%,-23%
Cc1ccc(C)c(S(=O)(=O)c2nnn3c2nc(NC2CCCCC2)c2sccc23)c1,nt,nt,nt,-3%,nt,-20%
COc1ccc(N2CCN(CC(=O)Nc3ccc(C)cc3)CC2)cc1,3%,-2,2%,?,-1%,-21%
Cc1occc1-c1nnc(SCC(=O)c2c[nH]c3ccccc23)n1C,4%,0,24µM*,-22%,3%,-21%
Cc1ccc(NCC(=O)N=Nc2c(O)[nH]c3ccc([N+](=O)[O-])cc23)cc1,-1%,-31*,-22%,23%,-1%,-9%
CCCP(=O)(CC(=O)N(CC)CC)c1ccccc1 (stereo unspecified),-1%,3,-7%,12%,1%,-14%
CC(=O)Nc1cccc(-c2ccnc3c2CC(C)(C(=O)Nc2ccc(F)c(Cl)c2)O3)c1 (stereo unspecified),nt,nt,-12%,nt,nt,nt
